Test results published in the supplement of paper PMC6555819.

Tests used:
Assay in all cases: PBM binding z-score (relative to random genomic background probes); higher = stronger binding; sequences stand for … in GC…GCGATTGACAGCGTAGAATGAAGG
[1] = test system: FXR:RXRa (NR concentration 270 nM, RXRa partner concentration 90 nM)
Outline: (§1)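 The probes on custom Agilent 4×180K protein-binding microarrays were double-stranded, with 34-nt variable regions bearing direct-repeat seeds, single-nucleotide variants, half-site ablations and random human genomic background sequences. Incubation lasted 1 h with ligand-free nuclear receptor dimers in PBS pH 7.4, 2% milk, 0.02% Triton X-100, 1 mM DTT, 0.2 mg/mL BSA and 0.4 mg/ml salmon testes DNA. Antibodies against each partner (one per run) detected bound dimers, and fluorescence scans were regression-normalized. Binding z-scores take the random background probes as reference.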

[2] = test system: LXRa:RXRa (NR concentration 270 nM, RXRa partner concentration 90 nM)
Outline: as §1

[3] = test system: LXRa homodimer (NR concentration 270 nM)
Outline: as §1

[4] = test system: LXRb:RXRa (NR concentration 270 nM, RXRa partner concentration 90 nM)
Outline: as §1

[5] = test system: LXRb homodimer (NR concentration 270 nM)
Outline: as §1

[6] = test system: PPARa:RXRa (NR concentration 270 nM, RXRa partner concentration 90 nM)
Outline: as §1

[7] = test system: PPARg:RXRa (NR concentration 180 nM, RXRa partner concentration 90 nM)
Outline: as §1

[8] = test system: PPARg:RXRa 270nM:90nM, anti-RXR (NR concentration 270 nM, RXRa partner concentration 90 nM)
Outline: as §1

[9] = test system: PPARg:RXRa 30nM:10nM, anti-RXR (NR concentration 30 nM, RXRa partner concentration 10 nM)
Outline: as §1

[10] = test system: PPARg:RXRa 90nM:30nM, anti-RXR (NR concentration 90 nM, RXRa partner concentration 30 nM)
Outline: as §1

Sequence | PBM binding z-score [1] | PBM binding z-score [2] | PBM binding z-score [3] | PBM binding z-score [4] | PBM binding z-score [5] | PBM binding z-score [6] | PBM binding z-score [7] | PBM binding z-score [8] | PBM binding z-score [9] | PBM binding z-score [10]
CTCGAAAGGTCGGTTGACGTGAGTATACGGATAA | 1.71 | 1.46 | 0.0257 | 1.44 | 0.0927 | 2.2 | 0.565 | 0.822 | 0.194 | 0.528
CCTCAGAGGACAACAGGAGGTCAGAGCTGCCAGA | 1.05 | 2.25 | 2.4 | 1.34 | -0.195 | 2.09 | 0.662 | 0.51 | -0.374 | -0.163
AATACATGGTCATCGTAGGCCAGAGTACGCACAG | 0.0777 | 0.702 | 0.0647 | -0.141 | -0.0432 | 0.289 | 1.22 | 0.533 | 0.2 | 0.514
CCGAGTAGGTTTTGGGGCATTCAGGCAACGGTGA | 0.199 | 0.0127 | -0.127 | 0.177 | -0.134 | 0.31 | -0.0212 | 0.955 | -0.147 | 0.58
ACTAGCAGGCCATGTTTGGGTCACTCAAACAAAG | 0.27 | -0.058 | -0.283 | 0.735 | -0.846 | 1.31 | 0.145 | 0.304 | -0.51 | -0.31
CAAACTGGGTCAAGGTCAAAGTCGGTTTGTGCCA | 6.14 | 4.7 | 2.42 | 4.41 | 0.882 | 5.96 | 9.55 | 7.65 | 6.43 | 7.63
ATCTCTAGGTAAGACTCAGTTCAGTGATGAACGC | 0.343 | 0.402 | 0.634 | 0.249 | 0.676 | 0.268 | 0.294 | 0.427 | 0.243 | 0.302
TTCCCAAGGTGAGCTGAGGTCGTTGATCCAACTC | 3.13 | 1.59 | -0.148 | 0.959 | -1.02 | 1.55 | -0.346 | 0.767 | -0.184 | 0.534
TCTAGTTGGTCAAAGGTCCCACACTCGAAATGCG | 1.07 | 1.18 | 0.135 | 1.26 | 0.288 | 3.33 | 6.7 | 7.21 | 6.42 | 7.55
CGTCCAAGGTCAAAGGTCAGTGAGGAGATGACGG | 8.06 | 7.01 | 4.05 | 6.21 | 1.86 | 7.08 | 10.8 | 8.98 | 8.09 | 9.57
TCTTGTAGATCAAGCAGGTCAAGAAAGCCTGAGT | 0.916 | 1.2 | 0.357 | 1.67 | -0.193 | 2.29 | 0.0976 | 1.6 | 2.11 | 2.16
ATATGTAGGTTAACGGTCATTCAGGTTGGTTCGC | 2.12 | 2.46 | 2.98 | 2.2 | 1.2 | 5.22 | 9.32 | 8.6 | 7.82 | 9.3
CAAACTAGGTCACCGGAGGGTCAAAGTCCGCATG | 5.69 | 5.1 | 1.95 | 4.16 | 0.645 | 5.86 | 8.8 | 7.65 | 4.96 | 7.5
GCAGACAGCTGAAACGCAGGTAACTCAGGGTGGC | -0.689 | -0.548 | -0.369 | -1.06 | -1.49 | -0.559 | 0.436 | -0.461 | -0.695 | -0.928
CAAACTAGGTCAAGGTGAAAGTCGGTTTGTGCCA | 3.92 | 2.88 | 0.394 | 1.93 | 0.139 | 5.18 | 8.7 | 7.35 | 6.13 | 7.28
CCGACTGGGGCAAAGTTTACCATACTCAGTACGA | -0.248 | 0.0946 | -0.139 | 0.553 | -0.586 | 3.67 | 8.3 | 7.72 | 6.38 | 8.55
CCGAGTAGGTTATGGGGCCTTCAGGCAACGGTGA | 0.0359 | 0.107 | -0.191 | 0.353 | -0.362 | 1.33 | 1.43 | 2.56 | 0.26 | 1.58
TTACGAAGGTGAGCTGAGGTCGTTGATCCAACTC | 2.65 | 1.46 | -0.333 | 0.8 | -0.914 | 1.52 | 0.0154 | 0.637 | -0.115 | 0.0816
TATACAGGGTCAAATGCCAGAGTACGAATGTCGA | 7.66 | 6.63 | 3.82 | 5.33 | 3.42 | 6.33 | 7.57 | 6.6 | 3.95 | 5.73
TAGCCTAGGTCATTCAGCGGCCAGTATAGAAAGC | 5.03 | 3.68 | 1.04 | 2.68 | 0.455 | 3.72 | 2.09 | 2.21 | 0.564 | 1.12
TCTCGGAAGACACGAAAGGTCAGAGCTCGACATC | 2.36 | 3.38 | 1.85 | 3.1 | 0.242 | 3.61 | 0.772 | 2.46 | 3.29 | 2.35
CCTACTGGACCACGAAAGGTCATTGATTCAGTGA | 3.93 | 5 | 5.74 | 4.47 | 1.54 | 4.5 | 2.84 | 3.67 | 1.47 | 2.9
GGAACGAGGGCATTCGAGTTGATATCATGGCGAT | 1.43 | 2.06 | -0.497 | 0.289 | -0.383 | 1.64 | 1.04 | 0.683 | 0.332 | 0.448
TCAGACAGGCGAAGGTAACTCAGGTACGCAGTCG | 0.672 | 1.16 | -0.549 | 0.255 | -0.893 | 0.184 | 0.517 | 1.53 | 3.02 | 2.41

Sequence | PBM binding z-score [1] | PBM binding z-score [2] | PBM binding z-score [3] | PBM binding z-score [4] | PBM binding z-score [5] | PBM binding z-score [6] | PBM binding z-score [7] | PBM binding z-score [8] | PBM binding z-score [9] | PBM binding z-score [10]
CCTCGGAGGACAACAGGAGGTCGGAGCTGCCAGA | -0.0236 | -0.0275 | -0.149 | -0.236 | -0.893 | 0.19 | -0.122 | -0.445 | -0.792 | -1.05
ACTCAGAGGACAAAGGTCAGAGCTACGCCAGTGA | 4.51 | 4.87 | 1.72 | 3.52 | 0.532 | 5.3 | 7.56 | 7.42 | 5.13 | 7.46
ACTAGCAGGCCAAGTTTGGGTCACTCAAACAAAG | 0.133 | 0.0719 | -0.339 | 0.663 | -0.95 | 1.49 | 0.094 | 0.413 | -0.485 | 0.0599
GGAACGAGGGAAAGTTGATAGCAGAGTTTGATGG | -0.31 | -0.575 | -0.354 | -0.799 | -0.711 | -0.252 | 0.626 | 0.9 | 0.276 | 0.845
CCGACTGGGTCAAGGTTACCATAACGCACAGCCA | 3.19 | 2.1 | 0.079 | 2.21 | -0.717 | 4.15 | 6.25 | 5.71 | 3.15 | 5.32
TCTCAGAGGACACGAAGGTCAGAGCTTTCCAGAG | 1.39 | 1.27 | 0.407 | 0.974 | -0.749 | 2.07 | 0.696 | 2.01 | 3.02 | 2.45
ATCGAAAGGTCGTGCGGTGAGTATACAGAAAGGC | 5.34 | 4.25 | 0.222 | 3.12 | 1.5 | 4.84 | 3.25 | 3.58 | 1.04 | 2.23
CTCCCAAGGTGAACAAGGTCGTTGATTACTATTC | 1.08 | 1.47 | 0.177 | 1.84 | -0.42 | 2.36 | 0.575 | 1.07 | 0.0592 | 0.823
AGTCAAAGATCAGGACGAGGTAACGTAAAGCACG | 0.107 | -0.519 | -0.426 | -0.362 | -0.522 | 0.273 | 1.18 | 0.619 | 0.0734 | 0.677
TCTTGTAGAACAATAGAGGTTAAGAAAGTGCGCT | 0.656 | 2.99 | 0.526 | 1.58 | -0.26 | 1.92 | 0.287 | 1.7 | 2.64 | 2.2
GATACAGGGTCAAGGCCAGAGTGCGCGTATTGAT | 6.68 | 4.01 | 0.0458 | 3.51 | -0.343 | 5.4 | 5.81 | 5.34 | 2.09 | 4
ATATGTAGGTTACATCCGGGTTATTCAGGCTATG | 0.937 | 3.18 | 0.529 | 1.71 | 0.53 | 3.59 | 5.15 | 4.27 | 2 | 3.64
AGAGTGAGGTTATACGTAGATCAGGGAAGAAAGT | 2.32 | 2.18 | 0.433 | 2.06 | 0.71 | 2.91 | 1.11 | 1.19 | 0.329 | 0.849
CGGCCAAGGTCAGAGAGGTCAGTGAATGCCGAGT | 6.02 | 5.04 | 2.26 | 4.41 | -0.527 | 4.79 | 3.72 | 4.34 | 0.655 | 2.75
CCGCCTGGGGCAGAAAGGTTACCATACCATCCGG | 0.138 | 0.416 | -0.112 | 0.678 | -1.32 | 1.59 | 0.804 | 1.25 | -0.385 | 0.357
CGAACTAGGTCATTGACCGGACAGTGAATAGTAA | 5.26 | 4.95 | 2.4 | 3.37 | 0.0098 | 4.46 | 7.14 | 6.07 | 3.06 | 5.48
CCAGACAGGGGAGAAGGTAACTCAGCCTCGATTA | -0.354 | -0.331 | -0.147 | -0.0664 | -0.72 | -0.0873 | 0.239 | 0.0493 | -0.552 | 0.0211
GCATATAGGTAATACAAAGTGAAAGTCCGATTGT | -0.614 | -0.368 | -0.219 | -0.304 | -0.361 | 0.632 | 1.12 | 0.884 | 0.583 | 0.849
ATCTCCAGGTAAGACTCAGTTCAGTGAAGAACGC | 0.579 | 0.595 | 0.65 | 0.641 | 0.696 | 0.265 | 0.0991 | 0.41 | 0.426 | 0.596
CAAACTACGTCAAGAGGTCAAAGTCCGCTTCCCG | 5.07 | 5.77 | 5.87 | 4.77 | 2.06 | 5.09 | 3.07 | 4.83 | 2.39 | 4.26
CGTCCAAGGTCAATGCTAGGTCAGCGAAAGCATT | 6.63 | 5.79 | 2.77 | 4.08 | 1.43 | 5.16 | 4.44 | 4.73 | 1.24 | 3.25
TCGAGTAGGTTAGTCGGGGCATTCCGCCAACATA | 0.02 | 0.121 | -0.495 | 0.444 | -0.721 | 0.661 | -0.328 | 0.877 | 1.07 | 0.912
TCTCGAAGGACACGAAGGTCAGAGCTTTCCAGAG | 1.04 | 1.12 | -0.125 | 1.03 | -0.73 | 1.91 | 0.515 | 1.8 | 2.96 | 2.27
ACATGTAGGTTAAGGGTCATTCAGGTTGGTTCGC | 5.47 | 4.89 | 3.12 | 4.5 | 1.95 | 6.02 | 11.1 | 9.37 | 8.78 | 11
